# Records with an inconclusive call do not appear. Unmarked numbers belong to inactive results. Calls of active or inactive are those of the source. Calls follow the shape of the dose curve; as a rule, active = well fitted cell-killing curve with a large enough effect; inconclusive = small, poorly fitted or top-dose-only effect, or effect the other way; inactive = no such curve, though single readings can be large or run the other way.
# Assay: Quantitative High-Throughput drug screen in 47 multiple myeloma cell lines against the NCATS MIPE library collection: KMS21BM_JCRB cell viability assay (AID 1918974)
# Conditions: ATP luminescence, 48 h; viability: at 45.8 µM
# From the text: PI: Beverly A. Mock Ph.D.
# Laboratory of Cancer Biology and Genetics,
# Center for Cancer Research, National Cancer Institute,
# National Institute of Health, Bethesda, Maryland
# Drug resistance and disease progression are common in multiple myeloma (MM) patients, underscoring the need for new therapeutic combinations. […] We hypothesized that effective combinations would reduce MYC expression and enhance p16 activity. […] These preclinical data identify potentially useful drug combinations for evaluation in drug-resistant MM and reveal potential mechanisms of combined drug sensitivity.
# Described herein is the primary MIPE qHTS used to cherrypick compounds. Validated compounds were then further tested for potential synergistic activiy.
# [1] Peat TJ, Gaikwad SM, Dubois W, Gyabaah-Kessie N, Zhang S, Gorjifard S, Phyo Z, Andres M, Hughitt VK, Simpson RM, Miller MA, Girvin AT, Taylor A, Williams D, D'Antonio N, Zhang Y, Rajagopalan A, Flietner E, Wilson K, Zhang X, Shinn P, Klumpp-Thomas C, McKnight C, Itkin Z, Chen L, Kazandijian D, Zhang J, Michalowski AM, Simmons JK, Keats J, Thomas CJ, Mock BA. Drug combinations identified by high-throughput screening promote cell cycle transition and upregulate Smad pathways in myeloma. Cancer Lett. 2023 Aug 1;568:216284. doi: 10.1016/j.canlet.2023.216284. Epub 2023 Jun 24. PMID: 37356470; PMCID: PMC10408729.
# SEQUENCE No. (e.g., 1, 2, 3, etc.); […] (e.g., Cells, Incubation, Reagent, etc.); VALUE and DESCRIPTION.
# 1; Cells; 5 uL; white, solid bottom 1536-well Greiner assay plate.
# 2; Compounds; 23 nL; Kalypsis pin tool (Wako USA) equipped with a 1536-well pin head to transfer to the assay plates.
# 3; Incubation; 48 hours; 37C incubation.
# 4; Reagent;5uL; CellTiter Glo (Promega).
# 5; Detector; 425V; Luminescence; Viewlux PerkinElmer.
# NOTES (numbers refer to Sequence numbers above)
# 1. The cell-based screening methods employed in this study were like those previously published. Briefly, the corresponding myeloma cell lines were screened in 1,536-well plates with 500 cells, 5-uL per well for inhibition of cell viability (assessed by measuring ATP levels with CellTiterGlo).
# 2. NCATS MIPE 4.0 library of approved and investigational drugs were added using the Kalypsis pin tool. Wells treated with DMSO only for 100% viability and media only wells for 0% viability were used as controls.
# 3. The assay plates were covered and incubated for 48 hours in a 37C, 5% CO2 incubator with controlled humidity.
# 4. After 48 hours, CellTilter-GloTM luminescent substrate mix (Promega) reagent was added to the assay plate and plates we incubated for 5 min at room temperature.
# 5. Signal was measured as median relative luminescence units on a ViewLux (PerkinElmer) multiplate reader.
# [1] Heske CM, Davis MI, Baumgart JT, Wilson K, Gormally MV, Chen L, Zhang X, Ceribelli M, Duveau DY, Guha R, Ferrer M, Arnaldez FI, Ji J, Tran HL, Zhang Y, Mendoza A, Helman LJ, Thomas CJ. Matrix Screen Identifies Synergistic Combination of PARP Inhibitors and Nicotinamide Phosphoribosyltransferase (NAMPT) Inhibitors in Ewing Sarcoma. Clin Cancer Res. 2017 Dec 1;23(23):7301-7311. doi: 10.1158/1078-0432.CCR-17-1121. Epub 2017 Sep 12. PMID: 28899971; PMCID: PMC6636827.
# Potency is read from the fitted curve at half-maximal effect.
SMILES,Potency,viability
COc1ccc(N(C(=O)Oc2c(C)cccc2C)c2ccnc(Nc3ccc(N4CCN(C)CC4)cc3)n2)c(OC)c1,0.235 µM (active),
CC(C)N[C@@H]1CCn2c(=O)[nH]c3cccc(c32)[C@@H]1O,0.833 µM (active),
Cc1c(C(=O)Nc2cccc(C(F)(F)F)c2)cc(-c2ccccc2)n1CCCN1CCOCC1,18.7 µM (active),
C[C@@H]1O[C@@H](O[C@@H]2C=C3CC[C@@H]4[C@@H](CC[C@]5(C)[C@H](c6ccc(=O)oc6)CC[C@@]45O)[C@@]3(C)CC2)[C@H](O)[C@H](O)[C@H]1O,0.0264 µM (active),
CCNC(=O)CC1N=C(c2ccc(Cl)cc2)c2cc(OC)ccc2-n2c(C)nnc21 (stereo not given),5.9 µM (active),
CC(=O)N(C)c1cccc(-c2ccnc3c(C(=O)c4cccs4)cnn23)c1,,142%
C[C@@H]1CC[C@H]2[C@@H](C)C(=O)O[C@@H]3O[C@@]4(C)CC[C@H]1[C@]32OO4,,358%
C=C1C[C@H]2[C@H]3CCC(=O)[C@@]3(C)CC[C@@H]2[C@@]2(C)C=CC(=O)C=C12,14.8 µM (active),
C[C@@H]1CC[C@@]2(OC1)O[C@H]1C[C@H]3[C@@H]4CC=C5C[C@@H](O[C@@H]6O[C@H](CO)[C@@H](O[C@@H]7O[C@@H](C)[C@H](O)[C@@H](O)[C@@H]7O)[C@H](O)[C@@H]6O[C@@H]6O[C@@H](C)[C@H](O)[C@@H](O)[C@@H]6O)CC[C@]5(C)[C@@H]4CC[C@]3(C)[C@@H]1[C@H]2C,1.48 µM (active),
COc1ccc2c(c1)CN(C)CC2c1ccc(Cl)c(Cl)c1 (stereo not given),4.18 µM (active),
Cc1ccccc1-n1c(Cn2cnc3c(N)ncnc32)nc2cccc(C)c2c1=O,0.235 µM (active),
C[C@]12CC[C@H](O)CC1=CC[C@H]1[C@H]3CCC(=O)[C@@]3(C)CC[C@@H]12,11.8 µM (active),
CN1CCN(c2ccc([N+](=O)[O-])c3no[n+]([O-])c23)CC1,8.33 µM (active),
O=C(N[C@H]1CN2CCC1CC2)c1ccc(Cl)cc1,37.2 µM (active),
O=c1[nH]c2ccc(Cl)cc2c(N[C@@H]2CN3CCC2CC3)c1-c1nc2ccccc2[nH]1,0.0264 µM (active),
O=C(Nc1ccncc1)C(=O)c1cn(Cc2ccc(Cl)cc2)c2ccccc12,0.0074 µM (active),
COCC1(CO)C(=O)C2CCN1CC2 (stereo not given),4.18 µM (active),
CC(C)[C@]12O[C@@H]1[C@@H]1O[C@]13[C@]1(O[C@H]1C[C@@H]1C4=C(CC[C@@]13C)C(=O)OC4)[C@H]2O,,8.57%
CCOC(=O)Nc1ccc(NCc2ccc(F)cc2)cc1N,,158%
CC(C)(O)C=CC(=O)[C@](C)(O)[C@H]1[C@H](O)C[C@]2(C)[C@@H]3CC=C4[C@@H](C=C(O)C(=O)C4(C)C)[C@]3(C)C(=O)C[C@@]12C,0.0148 µM (active),
CC(C)[C@H]1C(=O)N[C@H](CO)Cc2c[nH]c3cccc(c23)N1C,,313%
CC(=Cc1csc(C)n1)[C@@H]1C[C@H]2O[C@]2(C)CCC[C@H](C)[C@@H](O)[C@@H](C)C(=O)C(C)(C)[C@@H](O)CC(=O)O1,,80.2% (active)
O=[N+]([O-])c1ncc[nH]1,,288%
CC1=NN=C(c2ccc(N)cc2)c2cc3c(cc2C1)OCO3,14.8 µM (active),
O=c1[nH]c2ccccc2n1C1CCN(Cc2ccc(-c3[nH]c4cc5ncnc5cc4nc3-c3ccccc3)cc2)CC1,16.6 µM (active),

# Reference: PubChem BioAssay (NCATS)
